The record followed here is PubChem BioAssay (NCATS).

Structures are written as SMILES. Values without a mark were called inactive. No rule for the calls is given here.
Potency is read from the fitted curve at half-maximal effect.

In this assay the test system is HIV-1 nucleocapsid protein NCp7 (binding to TG oligonucleotide). The experiment in a line: HIV Nucleocapsid (AID 346).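 Also: potency is for inhibitors that block NC binding and lower polarization.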 As to conditions: HIV-1 NC / fluorescein-TGTGTGTG probe, fluorescence polarization. Put shortly:
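Fluorescence polarization binding of 100 nM HIV-1 NC to 10 nM fluorescein-labelled TG4xF oligonucleotide. Buffer was Hepes pH 7.5 with 250mM NaCl, 1uM ZnCl2, TCEP and 2-mercaptoethanol. Compounds were incubated 1 hr at room temperature before the read.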
Background: In fluorescence polarisation assays a small probe gives low polarisation when free and higher when bound to something large.
Take `Cn1cccc1C(=O)N1CCC2(CCN(Cc3ccncc3)CC2)CC1`: the Potency was greater than 20 µM. Take `CNc1nc(-c2ccccc2C)nc2ccccc12`: the Potency was greater than 20 µM. For `COc1ccccc1CN1CCCC2(CCN(S(C)(=O)=O)CC2)C1`, the Potency is greater than 20 µM. On to `COc1ccccc1CNc1cc(-c2ccoc2)ncn1`, for which the Potency was greater than 20 µM. Regarding `N#Cc1cccc(-c2nccc(NCc3cccnc3)n2)c1`, the Potency is greater than 20 µM. Then `O=C(c1cc(C(F)(F)F)cc(C(F)(F)F)c1)N1CCC2(CCCN(Cc3ccncc3)C2)CC1`, with greater than 20 µM; and `O=c1c(-c2ccc(Cl)cc2)nc2cnc(N3CCOCC3)nc2n1-c1ccccc1`, with greater than 20 µM; and `COCCn1c(=O)c(-c2ccc(F)cc2)nc2cnc(Oc3ccc(OC)cc3)nc21`, with greater than 20 µM. `Fc1ccc(Nc2nc(-c3ccoc3)nc3ccccc23)cc1`: the Potency is greater than 20 µM. Consider `COc1cccc(-c2nc(N(C)Cc3ccco3)c3ccccc3n2)c1`, for which the Potency was greater than 20 µM. Then `O=C(Nc1ccccc1)N1CCC2(CC1)CCN(C(=O)c1ccco1)CC2`, with greater than 20 µM. With `CN(C)Cc1ccccc1-c1nc(N2CCOCC2)c2ccccc2n1`, the Potency was greater than 20 µM. As to `COCCn1c(=O)c(-c2cccc(C#N)c2)nc2cnc(OCc3ccccc3)nc21`, the Potency is greater than 20 µM. In the case of `N#Cc1cccc(-c2cncnc2NCc2ccccc2)c1`, the Potency is greater than 20 µM. `O=C(c1cnccn1)N1CCC2(CCCN(Cc3ccncc3)C2)CC1`: the Potency is greater than 20 µM. As for `COc1ccccc1-c1cncnc1-n1ccnc1`, the Potency is greater than 20 µM.

Turning to `O=C(c1ccncc1)N1CCC2(CC1)CCN(C(c1ccccc1)c1ccccc1)CC2`, the Potency was greater than 20 µM.

`CN(Cc1ccco1)c1nc(-c2cccc(C#N)c2)nc2ccccc12`: the Potency is greater than 20 µM.

Turning to `COc1cccc(Cn2c(=O)c(-c3ccc(Cl)cc3)nc3cnc(N(C)C)nc32)c1`, the Potency was greater than 20 µM.

Take `CN(C)C(=O)c1ccc(-c2ccc3ncnc(N(C)Cc4ccco4)c3c2)cc1`: the Potency was greater than 20 µM. Consider `COCC(=O)N1CCC[C@@]2(CCN(C(=O)Nc3ccccc3)C2)C1`, for which the Potency is greater than 20 µM.

As for `N#Cc1cccc(-c2nc3cnc(N4CCOCC4)nc3n(C3CC3)c2=O)c1`, the Potency was greater than 20 µM. Turning to `O=C(Oc1ccccc1)N1CCC[C@@]2(CCN(c3ccccn3)C2)C1`, the Potency is greater than 20 µM. As for `CN(C)Cc1ccccc1-c1nc(N(C)C)c2ccccc2n1`, the figure is greater than 20 µM. `COc1cccc(Cn2c(=O)c(-c3cc(F)cc(F)c3)nc3cnc(OC)nc32)c1`: the Potency is greater than 20 µM. Turning to `CS(=O)(=O)Nc1cccc(-c2ccc3ncnc(NC4CC4)c3c2)c1`, the Potency is greater than 20 µM. Consider `COc1ccc(-c2nc3cnc(OC)nc3n(-c3ccc(OC)cc3)c2=O)cc1`, for which the Potency is greater than 20 µM. Regarding `CCNc1ncc2nc(-c3ccccc3)c(=O)n(C)c2n1`, the Potency was greater than 20 µM.

Turning to `O=c1c(-c2ccc(F)cc2)nc2cnc(N3CCNCC3)nc2n1Cc1cccs1`, the Potency was greater than 20 µM. In the case of `CC(C)CN1CC[C@@]2(CCCN(C(=O)c3cc(C(F)(F)F)cc(C(F)(F)F)c3)C2)C1`, the Potency was greater than 20 µM. As to `CC(=O)NCCNc1nc(-c2ccccc2C)nc2ccccc12`, the Potency was greater than 20 µM. With `O=C(c1csnn1)N1CCC[C@@]2(CCN(c3ccccn3)C2)C1`, the Potency was greater than 20 µM. `Cn1c(=O)c(-c2cccs2)nc2cnc(N3CCOCC3)nc21`: the Potency was greater than 20 µM.

Consider `COc1ccccc1-c1nc(NCCc2cnc[nH]2)c2ccccc2n1`, for which the Potency was greater than 20 µM.

Regarding `O=c1c(-c2ccccc2)nc2cnc(N3CCNCC3)nc2n1Cc1cccs1`, the Potency is greater than 20 µM. Then `N#Cc1cccc(NC(=O)N2CC[C@@]3(CCCN(C(=O)c4cccc(F)c4)C3)C2)c1`, with greater than 20 µM; and `COc1ccccc1CN1CCC2(CC1)CCN(C(=O)c1c(C)noc1C)CC2`, with greater than 20 µM. As to `Cc1ccccc1-c1nccc(-n2ccnc2)n1`, the Potency is greater than 20 µM. `O=C(c1csnn1)N1CCC2(CC1)CN(c1ncccn1)C2`: the Potency was greater than 20 µM. Then `O=C(c1ccncc1)N1CCC[C@@]2(CCN(c3ncccn3)C2)C1`, with greater than 20 µM.
